# Pf apPOL block: Pf-apPOL DNA polymerase inhibition; Recombinant Pf-apPOL, molecular beacon fluorescence, 1.5 h; inhibition, % at 10 µM; hit rate 0.25% among 210,000; AID 1794808
# mHTT CaM bind: disrupts binding of mutant huntingtin to calmodulin; P42858; AlphaScreen His-mHTT/GST-CaM binding, luminescence; inhibition, % at 15 µM; hit rate 3.6% among 190,000;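 note: 0% = both proteins with DMSO and 100% = one protein alone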
# An asterisk follows results filed as active; nt = not tested or not shown; ! = a repeat was not active. In the library only some 3.6% were active in any assay of this set; here they are far more common. Cut-off read from the data, not from the text of the source: active = inhibition above about 50%; inactive = the rest.
SMILES,Pf apPOL block,mHTT CaM bind
CCc1cc(C2CCCN2C(=O)NCc2ccccc2)on1 (stereo not drawn),0,-1
N#CCC[C@@H]1CC[C@]2(CCCN(Cc3ccc(Cl)cc3)C2)O1,-3,74*
OC(CN1CCCC1)C12CC3CC(CC(C3)C1)C2 (stereo not drawn),0,-1
COc1ccc(N2CC(c3nnc(NC(=O)c4ccc(Cl)cc4)o3)CC2=O)cc1 (stereo not drawn),-5,-2
CC(C)N1CCC(CC(=O)N2CCCC3(C2)Nc2ccccc2NC3=NC(C)(C)C)CC1 (stereo not drawn),-5,46
Cc1[nH]nc(SCC(=O)Nc2cccc(Cl)c2)c1[N+](=O)[O-],4,5
CCc1ccc(S(=O)(=O)N2CCSC2c2ccc(Br)cc2)cc1 (stereo not drawn),3,-8
CCc1ccc(-c2csc(Nc3cc(OC)c(Cl)cc3OC)n2)cc1,3,12
COC(=O)c1ccc(Cl)cc1NC(=O)N1CC2CCCN2c2ccccc21 (stereo not drawn),5,46
COc1ccccc1C(=O)N1CCCC(c2ccnc(-c3cccc(C)c3)n2)C1 (stereo not drawn),-5,22
O=C(CNCCN1CCOCC1)Nc1sc2c(c1C(=O)Nc1ccccc1)CCC2,-1,89*
Cc1cc(C)nc(SCC(=O)Nc2nc(-c3ccccc3)c(C)s2)n1,4,-1
COc1ccccc1CN=Cc1[nH]c2ccc(Br)c(Cl)c2c1O,-9,71*
CN(C)c1cccc(C(=O)N2CCc3c(c(C(=O)NCc4ccccc4)nn3C)C2)c1,-5,50*
CC1CCCN(CC2CCN(S(=O)(=O)Cc3ccc(Cl)cc3)CC2)C1 (stereo not drawn),-1,0
COc1ccc(C(=O)COc2ccc3c(c2)OC(=Cc2ccco2)C3=O)cc1,2,7
Cc1ccccc1CC(=O)N1CCC(c2ccn3ncc(C(=O)N4CCCCC4)c3c2)CC1,-7,12
Cc1ccccc1NC(=O)CN1CCC(c2nc(-c3cccc(F)c3)no2)CC1,3,2
Cc1cc(C)nc(SC(NC(=O)c2ccccc2)C(=O)c2ccccc2)n1 (stereo not drawn),0,94*
CC1CC(Nc2ccccc2)c2ccccc2N1 (stereo not drawn),-2,19
Cn1c(SCC(=O)c2ccc(F)cc2)nnc1-c1ccncc1,1,-1
CCN(CC)CCC(c1ccc(N(C)C)cc1)c1c(O)cc(OC)cc1OC (stereo not drawn),-6,70*
CCOc1cccc2c1NC(c1ccc(C(=O)O)cc1)C1CC=CC21 (stereo not drawn),-6,63*
COc1ccc(CN(CCC2(C(C)C)CCOC(C)(C)C2)C(C)=O)cc1 (stereo not drawn),0,15
C(=Cc1ccccc1)CN1CCN(c2c3c(nc4ncnn24)CCCC3)CC1,-5,73*
SMILES,Pf apPOL block,mHTT CaM bind
Cn1nc(-c2nc(-c3ccccc3)no2)c2c1CCN(C(=O)c1cccs1)C2,0,21
Fc1ccc(C2Nc3c(Cl)cccc3C3C=CCC32)cc1 (stereo not drawn),0,37
Cn1cccc1-c1cc2n(n1)CCCN2C(=O)CCC(=O)N1CCc2ccccc2C1,-1,54*
Oc1cccc2ccc(/C=C/c3ccccc3Cl)nc12,5,52*
O=c1[nH]c2ccc(N=Cc3cc(O)ccc3Br)cc2[nH]1,-3,9
O=C(Nc1ccc(F)c(Cl)c1)c1cn2c(n1)CCCC2,-4,-7
COc1cc(OC)c(NC(=O)CSc2nnc(-c3ccco3)c(-c3ccco3)n2)cc1Cl,4,50
Cc1ccc(C)c(CNc2ccc3[nH]ncc3c2)c1,0,75*
CCOc1cc2c(c([N+](=O)[O-])c1)NC(c1ccc(Cl)cc1)C1CC=CC21 (stereo not drawn),-1,41
O=C1N=C(N2CCOCC2)S/C1=C\c1cccs1,6,-5
CCOc1cc(-c2cccs2)cc(=O)c2c(C)oc(C)c12,-5,55*
O=C(NC(Nc1ccccc1)C(Cl)(Cl)Cl)c1ccc(F)cc1 (stereo not drawn),-4,-9
COCCOC(=O)c1c2c(n3ccc(C)cc13)C(=O)c1ccccc1C2=O,-15,10
COc1ccc(NC(=O)c2ccccc2C)c(OC)c1,0,-2
C[n+]1ccc(/C=C/c2ccccc2F)c2ccccc21,-4,6
CCc1ccc(C2CC(c3ccccc3)n3nnnc3N2)cc1 (stereo not drawn),0,1
CCC(C(=O)N1CCc2c(c(-c3nnc(-c4ccccc4F)o3)nn2C)C1)c1ccccc1 (stereo not drawn),-3,53*
Cc1nnc(-c2ccccn2)[nH]c1=O,-137,nt
O=C1Nc2ccccc2/C1=C/c1ccc(Cl)cc1Cl,-2,10
COc1ccc(/C=C2\SC(=Nc3cc(C)cc(C)c3)NC2=O)cc1,-1,19
c1ccc(Cc2nc(N3CCOCC3)c3c4c(sc3n2)CCCC4)cc1,0,-34
Clc1ccc2c(SSc3ccnc4cc(Cl)ccc34)ccnc2c1,nt,-5
CC1CCCCN1CCNC(=O)C1CCN(c2cncnc2N2CCOCC2)CC1 (stereo not drawn),-5,-6
CC(C)NC(=O)c1ccnc(N2CCNC(c3ccccc3)C2)c1 (stereo not drawn),-6,-2
NS(=O)(=O)c1ccc(C23CC4CC(CC(C4)C2)C3)cc1,-5,7
SMILES,Pf apPOL block,mHTT CaM bind
CCCn1c(=N)c(C(=O)NC2CCCCC2)cc2c(=O)n3ccccc3nc21,-3,0
CCCCCc1cc(=O)oc2c(C(CCN3CCCC3)c3ccc4c(c3)OCO4)c(OC)cc(OC)c12 (stereo not drawn),-25,100*
CCOc1ccccc1NC(=O)C1CC(=O)N(CCc2c[nH]c3ccc(F)cc23)C1 (stereo not drawn),-1,30
O=C(CCC(=O)N1CC2CCCN2c2ccccc21)NCCc1ccccc1Cl (stereo not drawn),-3,53*
COc1ccc(Cl)cc1N(CC(=O)N(Cc1ccccc1)Cc1ccccc1)S(C)(=O)=O,-6,65*
O=C(CN(c1cccc(C(F)(F)F)c1)S(=O)(=O)c1ccccc1)Nc1ccc(Cl)cc1,0,88*
Nc1nc2n(n1)C(c1ccc(Cl)cc1)CC(c1ccccc1)N2 (stereo not drawn),-7,8
O=C(O)CN1C(=O)C(=O)C(=C(O)c2ccc(Cl)cc2)C1c1ccccc1[N+](=O)[O-] (stereo not drawn),-6,6
COc1ccc(C(CC(=O)N2CCCC2)c2c(OC)cc(OC)c3c(-c4ccccc4)cc(=O)oc23)cc1 (stereo not drawn),16,81*
Nc1nnc(SCC(=O)Nc2ccc3c(c2)OCO3)s1,-10,nt
COc1ccc(N2C(=O)C3CCCN3C2c2ccc(N(C)C)cc2)cc1Cl (stereo not drawn),0,67*
CCOc1cc(/C=C2\C(=O)ON=C2C)cc(Cl)c1OCc1ccc(F)cc1,-1,93*
O=C(/C=C/c1ccc2c(c1)OCO2)Nc1c2c(nn1-c1ccc([N+](=O)[O-])cc1)CSC2,-2,37
O=C(COc1ccc(Cl)cc1)Nc1cccc(-c2nc3ncccc3o2)c1,-7,50*!
Cc1ccc(-n2ncc3c(=O)[nH]c(SCC(=O)Nc4cccc(C)c4C)nc32)cc1,-2,3
CCCCCCCCCCCCCCNC(=O)CSc1nncn1C,-12,nt
COc1ccc(CNC(=O)C2CCCN(C(=O)c3ccc(F)c(F)c3)C2)cc1 (stereo not drawn),-6,5
c1ccc(OCCC2CCNCC2)cc1,-4,-2
CN1CCCN(Cc2ccccc2[N+](=O)[O-])CC1,-6,-11
O=C(O)c1ccc(O)c(C=Nc2ccc(Br)cc2)c1,0,85*
Cc1nn(-c2ccc(C(=O)N3CCN(c4ccccn4)CC3)cc2)c2c1C(=O)CCC2,1,13
COC(=O)c1sccc1NC(=O)N1CCc2cn(C)c3cccc(c23)C1,-6,36
O=C(c1ccccc1O)N1N=C(c2ccc(Cl)cc2)CC1(O)C(F)(F)F (stereo not drawn),-1,59*
O=C(Nc1nnc(-c2ccc(F)cc2)o1)c1ccc(S(=O)(=O)N2CCc3ccccc3C2)cc1,-67,4

# Assay outcomes as filed in PubChem BioAssay.
